Data taken from the antibiotic and cytotoxicity screens of Wong et al. (2023).
In all, about 39,000 compounds went through this assay and about 1,500 (3.8%) were called active. The list comes from a sample in which actives are over-represented; it also holds similar structures and randomly drawn compounds.

Each compound was assayed on HSkMC (human skeletal muscle cells) (assay: cytotoxicity call (relative viability < 0.9)). Conditions: 10 µM.
In the case of `CCS(=O)(=O)NCC[C@H]1CC[C@H](NC(=O)Cc2ccccn2)[C@H](CO)O1`, the cytotoxicity call is reported as “inactive”.
`Cc1noc(C)c1NC(=O)Nc1ccc2c(c1)C(=O)N([C@@H](C)CO)C[C@H](C)[C@@H](CN(C)Cc1ccc(C(=O)Nc3ccccc3N)cc1)O2` was tested, and the cytotoxicity call was “inactive”.
For `COc1ccc(S(=O)(=O)Nc2ccc3c(c2)C(=O)N([C@H](C)CO)C[C@H](C)[C@H](CN(C)Cc2ccc(C(F)(F)F)cc2)OCCCC[C@@H](C)O3)cc1`, the cytotoxicity call was “inactive”.
In the case of `CO[C@H]1O[C@H](CO)[C@@H](OC(=O)Nc2cccc(F)c2)[C@@H]2OC(=O)[C@H](Cc3cccc(Br)c3)C/C=C/C[C@@H](Cc3cccc(Br)c3)C(=O)O[C@@H]12`, the cytotoxicity call is reported as “inactive”.
For `CC1CC2C3CCC4=CC(=O)C=CC4(C)C3(Cl)C(O)CC2(C)C1(OC(=O)c1ccco1)C(=O)CCl` (stereo not given), the cytotoxicity call was “active”.
`COc1ccc(CNC(=S)NCCO)cc1` was tested, and the cytotoxicity call was “inactive”.
For `C[C@@H]1CN([C@H](C)CO)C(=O)Cc2cc(NS(C)(=O)=O)ccc2O[C@@H]1CN(C)S(=O)(=O)c1ccc(F)cc1`, the cytotoxicity call was “inactive”.
`Cc1noc(C)c1S(=O)(=O)N(C)C[C@H]1Oc2ccc(NS(=O)(=O)c3cccs3)cc2CC(=O)N([C@H](C)CO)C[C@H]1C` was tested, and the cytotoxicity call was “inactive”.
`C[C@@H]1CCCCO[C@H](CN(C)C(=O)Nc2ccc(F)cc2)[C@@H](C)CN([C@H](C)CO)C(=O)c2cc(NC(=O)CCC(F)(F)F)ccc2O1` was tested, and the cytotoxicity call was “inactive”.
`CC(C)NC(=O)N(C)C[C@H]1Oc2ccc(NC(=O)C3CCCCC3)cc2C(=O)N([C@H](C)CO)C[C@@H]1C` was tested, and the cytotoxicity call was “inactive”.
For `Cc1ccc(S(=O)(=O)N[C@@H]2CC[C@@H](CC(=O)N3CCC(Cc4ccccc4)CC3)O[C@H]2CO)cc1`, the cytotoxicity call was “inactive”.
In the case of `C[C@@H]1CN([C@@H](C)CO)C(=O)Cc2cc(NC(=O)Nc3ccccc3)ccc2O[C@H]1CN(C)Cc1ccc(Oc2ccccc2)cc1`, the cytotoxicity call is reported as “inactive”.
In the case of `C[C@H](CO)N1C[C@H](C)[C@@H](CN(C)Cc2ccc(C(F)(F)F)cc2)Oc2ccc(NS(=O)(=O)c3ccc(Cl)cc3)cc2C1=O`, the cytotoxicity call is reported as “active”.
In the case of `O=C1c2c(O)cccc2C(C2OC(CO)C(O)C(O)C2O)c2cc(CO)cc(O)c21` (stereo not given), the cytotoxicity call is reported as “inactive”.
`C[C@@H]1CN([C@@H](C)CO)C(=O)c2cc(NC(=O)Nc3cccc4ccccc34)ccc2O[C@@H](C)CCCCO[C@H]1CN(C)C` was tested, and the cytotoxicity call was “inactive”.
With `COc1ccc(CN(C)C[C@H]2Oc3ccc(NS(=O)(=O)c4cn(C)cn4)cc3CC(=O)N([C@H](C)CO)C[C@@H]2C)cc1` the cytotoxicity call was “inactive”.
For `CN1C2=CC(=O)/C(=N\NC(N)=O)C=C2C[C@H]1S(=O)(=O)O`, the cytotoxicity call was “inactive”.
In the case of `C[C@H]1CCCCO[C@H](CN(C)Cc2ccc(C(=O)O)cc2)[C@@H](C)CN([C@@H](C)CO)C(=O)c2cc(NC(=O)C3CCCCC3)ccc2O1`, the cytotoxicity call is reported as “inactive”.
For `C[C@@H]1CN([C@H](C)CO)C(=O)Cc2cc(NC(=O)Nc3ccc(C(F)(F)F)cc3)ccc2O[C@@H]1CN(C)Cc1ccc(-c2ccccc2)cc1`, the cytotoxicity call was “active”.
`COc1ccc(NC(=O)Nc2ccc3c(c2)C(=O)N([C@H](C)CO)C[C@H](C)[C@@H](CN(C)Cc2ccc(C(F)(F)F)cc2)O3)cc1` was tested, and the cytotoxicity call was “inactive”.
`CCC(=O)N1CCN(c2ccc(-n3c(=O)ccc4cnc5ccc(-c6cnc7ccccc7c6)cc5c43)cc2C(F)(F)F)CC1` was tested, and the cytotoxicity call was “active”.
With `C[C@@H]1CCCCO[C@H](CN(C)CC2CCCCC2)[C@H](C)CN([C@H](C)CO)C(=O)c2cc(NC(=O)Nc3cccc4ccccc34)ccc2O1` the cytotoxicity call was “active”.
For `COc1ccc(NC(=O)N(C)C[C@H]2Oc3c(NC(=O)c4cnccn4)cccc3C(=O)N([C@@H](C)CO)C[C@H]2C)cc1`, the cytotoxicity call was “inactive”.
For `Cc1ccc(-c2cnc(-c3ccc(Br)cc3)o2)cc1`, the cytotoxicity call was “inactive”.
With `COc1ccccc1C(=O)Nc1ccc2c(c1)C(=O)N(C)[C@H]1CC[C@@H](CC(=O)NCc3ccc(Cl)c(Cl)c3)O[C@@H]1CO2` the cytotoxicity call was “active”.
With `C[C@@H]1CCCCO[C@@H](CN(C)C(=O)c2ccccc2)[C@@H](C)CN([C@H](C)CO)C(=O)c2cc(NC(=O)Nc3ccc(F)cc3)ccc2O1` the cytotoxicity call was “inactive”.
`C[C@H](CO)N1C[C@H](C)[C@@H](CN(C)Cc2ccc(Oc3ccccc3)cc2)Oc2ccc(NC(=O)Nc3cccc4ccccc34)cc2C1=O` was tested, and the cytotoxicity call was “inactive”.
With `O=C(C[C@@H]1CC=CC[C@@H](NC(=O)OCC2c3ccccc3-c3ccccc32)C(=O)OC[C@@H](Cc2ccccc2)NC1=O)N[C@@H](CO)Cc1ccccc1` the cytotoxicity call was “inactive”.
`Cc1ccc(S(=O)(=O)N(C)C[C@H]2OCCCC[C@@H](C)Oc3ccc(NS(C)(=O)=O)cc3C(=O)N([C@H](C)CO)C[C@@H]2C)cc1` was tested, and the cytotoxicity call was “inactive”.
In the case of `Cc1ccc(S(=O)(=O)N(C)C[C@H]2Oc3ccc(NC(=O)Nc4ccc(C(F)(F)F)cc4)cc3C(=O)N([C@H](C)CO)C[C@@H]2C)cc1`, the cytotoxicity call is reported as “inactive”.
For `C[C@@H]1CN([C@H](C)CO)C(=O)c2c(c3ccccc3n2C)-c2ccccc2CO[C@@H]1CN(C)S(=O)(=O)c1ccc(C(F)(F)F)cc1`, the cytotoxicity call was “inactive”.
With `C=CCN(Cc1ccccc1)C(=O)[C@@H]1N(CCOCCO)C(=O)[C@@H]2[C@H](C(=O)O)[C@@H]3C=C[C@@]21O3` the cytotoxicity call was “inactive”.
With `C[C@H](CO)N1C[C@H](C)[C@H](CN(C)Cc2ccc(Oc3ccccc3)cc2)Oc2ccc(NS(=O)(=O)c3ccc(Cl)cc3)cc2CC1=O` the cytotoxicity call was “active”.
For `C[C@H](CO)N1C[C@H](C)[C@@H](CN(C)CC2CC2)Oc2c(NC(=O)Nc3cccc4ccccc34)cccc2C1=O`, the cytotoxicity call was “inactive”.
For `C[C@H](CO)N1C[C@H](C)[C@@H](CN(C)CC2CC2)Oc2ccc(NS(=O)(=O)c3ccccc3)cc2C1=O`, the cytotoxicity call was “inactive”.
With `COc1ccc(CN(C)C[C@H]2Oc3c(NS(=O)(=O)c4cn(C)cn4)cccc3C(=O)N([C@H](C)CO)C[C@H]2C)cc1` the cytotoxicity call was “inactive”.
With `COc1ccc(S(=O)(=O)Nc2ccc3c(c2)C(=O)N([C@@H](C)CO)C[C@@H](C)[C@H](CN(C)C(=O)Nc2cccc4ccccc24)OCCCC[C@@H](C)O3)cc1` the cytotoxicity call was “inactive”.
`C[C@@H]1CN([C@@H](C)CO)C(=O)c2cc(NC(=O)Nc3ccc(F)cc3)ccc2O[C@@H](C)CCCCO[C@@H]1CN(C)CC1CCCCC1` was tested, and the cytotoxicity call was “active”.
`C[C@@H]1CCCCO[C@@H](CN(C)S(=O)(=O)c2cccs2)[C@H](C)CN([C@@H](C)CO)C(=O)c2cc(NC(=O)CCC(F)(F)F)ccc2O1` was tested, and the cytotoxicity call was “inactive”.
`C[C@H]1CCCCO[C@@H](CN(C)C(=O)Nc2ccc(C(F)(F)F)cc2)[C@@H](C)CN([C@@H](C)CO)C(=O)c2cc(NS(=O)(=O)c3ccc(Cl)cc3)ccc2O1` was tested, and the cytotoxicity call was “inactive”.
`O=C(c1cc2n(n1)CCCO2)N1CC(O)C1` was tested, and the cytotoxicity call was “inactive”.
In the case of `C[C@H]1CN([C@@H](C)CO)C(=O)c2cccc(NC(=O)Nc3ccccc3)c2O[C@@H]1CN(C)Cc1ccc(Cl)c(Cl)c1`, the cytotoxicity call is reported as “active”.
For `COc1ccc(NC(=O)Nc2ccc3c(c2)C(=O)N([C@H](C)CO)C[C@H](C)[C@@H](CN(C)Cc2ccc(Cl)c(Cl)c2)OCCCC[C@H](C)O3)cc1`, the cytotoxicity call was “inactive”.
In the case of `C[C@@H]1CCCCO[C@@H](CN(C)C(=O)Nc2cccc3ccccc23)[C@H](C)CN([C@H](C)CO)C(=O)c2cc(NS(=O)(=O)c3ccc(F)cc3)ccc2O1`, the cytotoxicity call is reported as “active”.
In the case of `COc1ccc(C#Cc2ccc([C@@H]3[C@@H](CO)N4CCCCN(S(=O)(=O)c5cn(C)cn5)C[C@H]34)cc2)cc1`, the cytotoxicity call is reported as “active”.
With `Cc1cc2nc3ccc(N(C)C)cc3[s+]c2cc1N.[Cl-]` the cytotoxicity call was “active”.
With `C[C@@H]1CCCCO[C@@H](CN(C)C(=O)Cc2ccccc2)[C@@H](C)CN([C@H](C)CO)C(=O)c2cc(NC(=O)Cc3ccccc3)ccc2O1` the cytotoxicity call was “inactive”.
With `C[C@H]1CN([C@@H](C)CO)C(=O)Cc2cc(NC(=O)c3ccncc3)ccc2O[C@H]1CN(C)Cc1ccc(-c2ccccc2)cc1` the cytotoxicity call was “inactive”.
In the case of `C[C@H]1CN([C@@H](C)CO)C(=O)Cc2cc(NC(=O)Nc3ccc(C(F)(F)F)cc3)ccc2O[C@H]1CN(C)C(=O)NC1CCCCC1`, the cytotoxicity call is reported as “inactive”.
With `C[C@H]1CCCCO[C@H](CN(C)Cc2ccc3c(c2)OCO3)[C@@H](C)CN([C@@H](C)CO)C(=O)c2cc(NC(=O)Nc3ccc(C(F)(F)F)cc3)ccc2O1` the cytotoxicity call was “active”.
For `COc1ccc(CN(C)C[C@H]2OCCCC[C@@H](C)Oc3ccc(NS(=O)(=O)c4ccc(F)cc4)cc3C(=O)N([C@@H](C)CO)C[C@@H]2C)cc1`, the cytotoxicity call was “inactive”.
For `Cc1ccc(S(=O)(=O)N(C)C[C@@H]2OCCCC[C@@H](C)Oc3ccc(NC(=O)Nc4cccc5ccccc45)cc3C(=O)N([C@H](C)CO)C[C@@H]2C)cc1`, the cytotoxicity call was “inactive”.
For `C[C@H](CO)N1C[C@H](C)[C@@H](CN(C)Cc2ccc(-c3ccccc3)cc2)Oc2ccc(NS(=O)(=O)c3cccs3)cc2CC1=O`, the cytotoxicity call was “inactive”.
`C[C@@H]1CCCCO[C@@H](CN(C)C(=O)Nc2ccc(C(F)(F)F)cc2)[C@H](C)CN([C@@H](C)CO)C(=O)c2cc(NS(=O)(=O)c3ccc(Cl)cc3)ccc2O1` was tested, and the cytotoxicity call was “inactive”.
`C[C@H]1CCCCO[C@H](CN(C)S(=O)(=O)c2cn(C)cn2)[C@@H](C)CN([C@@H](C)CO)C(=O)c2cc(NC(=O)Nc3ccc(C(F)(F)F)cc3)ccc2O1` was tested, and the cytotoxicity call was “inactive”.
For `C[C@@H]1CN([C@@H](C)CO)C(=O)c2cccc(NS(C)(=O)=O)c2O[C@@H]1CN(C)S(C)(=O)=O`, the cytotoxicity call was “inactive”.
With `Cc1noc(C)c1NC(=O)Nc1ccc2c(c1)CC(=O)N([C@H](C)CO)C[C@H](C)[C@H](CN(C)Cc1ccc(C(F)(F)F)cc1)O2` the cytotoxicity call was “inactive”.
For `Cc1noc(C)c1S(=O)(=O)N(C)C[C@@H]1Oc2ccc(NC(=O)Cn3cnnn3)cc2C(=O)N([C@@H](C)CO)C[C@@H]1C`, the cytotoxicity call was “inactive”.
In the case of `COc1cccc(S(=O)(=O)N2C[C@H](O)COC[C@@H]3O[C@@H](CC(=O)NCCCN4CCOCC4)CC[C@H]32)c1`, the cytotoxicity call is reported as “inactive”.
With `CC(=O)n1cc([C@@H]2C=C(C(=O)N3CCN(Cc4ccccc4)CC3)O[C@H](OCc3ccc(CO)cc3)C2)c2ccccc21` the cytotoxicity call was “inactive”.
For `C[C@@H]1CCCCO[C@@H](CN(C)Cc2ccc(Cl)c(Cl)c2)[C@@H](C)CN([C@@H](C)CO)C(=O)c2cc(NC(=O)c3ccccc3)ccc2O1`, the cytotoxicity call was “inactive”.
For `O=C(NC1CC1)[C@@H]1c2ccccc2C(=O)N(Cc2cc(C(F)(F)F)cc(C(F)(F)F)c2)[C@H]1c1ccc(CO)cc1`, the cytotoxicity call was “inactive”.
In the case of `C[C@H]1CN([C@@H](C)CO)C(=O)c2cc(NC(=O)CCC(F)(F)F)ccc2O[C@@H]1CN(C)C(=O)Nc1ccc(C(F)(F)F)cc1`, the cytotoxicity call is reported as “inactive”.
For `C#CC1(O)CCC2C3CCC4=CCCCC4C3C(=C)CC21CC` (stereo not given), the cytotoxicity call was “inactive”.
In the case of `COC(=O)c1c(CC[C@@H](CO)NC(=O)N[C@H](Cn2cc(-c3ccccc3C)nn2)C(C)C)oc(C(C)=O)c1C(=O)OC`, the cytotoxicity call is reported as “inactive”.
